Data as given in PubChem BioAssay (NCATS).
Results filed as inconclusive are left out. Active and inactive are the calls of the source. Calls come from the whole dose curve; as a rule, active = well fitted curve in the direction sought with a large enough effect; inconclusive = small, poorly fitted or top-dose-only effect, or another doubt; inactive = no such curve, though single readings can be large; an effect the other way counts as inactive or inconclusive.

Tests used:
[1] = OV-SAHO Cancer Cell Toxicity qHTS against the NCATS CANVASS Library (AID 1347348); note: nearly all actives have a fitted effect of over 55% in size; note: potency is the fitted concentration of half-maximal effect
In short: (§1)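 Cells were seeded at 1000 per well, allowed 4 h at 37 degrees C/5% CO2, then pin-treated with an 11-point compound series. After 72 h, viability was read as CellTiter-Glo luminescence following 15min at room temperature.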

[2] = SW1088 Cancer Cell Toxicity qHTS against the NCATS CANVASS Library (AID 1347350); note: nearly all actives have a fitted effect of over 75% in size; note: potency is the fitted concentration of half-maximal effect
In short: as §1

[3] = HPAF-II 24hr Apoptosis Induction qHTS against the NCATS CANVASS Library (AID 1347356)
In short: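 Caspase-Glo 3/7 luminescence, read after 15 min room-temperature development, measures apoptosis in HPAF-II cells treated 24 h at 37 degrees C with an 11-point concentration series; 500 cells/well; doxorubicin control.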

[4] = HPAF-II 12hr Apoptosis Induction qHTS against the NCATS CANVASS Library (AID 1347358)
In short: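 Caspase-3/7 activation by DEVD-substrate luminescence (Caspase-Glo 3/7, 15 min, room temperature) after a 12-hour compound exposure in 11 concentrations, of HPAF-II pancreatic cells seeded at 500/well in DMEM with 10% FBS.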

[5] = HEK293 24hr Apoptosis Induction qHTS against the NCATS CANVASS Library (AID 1347359)
In short: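 Caspase-3/7 activation measured as luminescence from the DEVD-based Caspase-Glo reagent, 15 min at room temperature, following 24-hour compound treatment of HEK293 cells.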

[6] = tested on: NAD(P)H diaphorase (Clostridium kluyveri); test: Diaphorse counterscreen qHTS: Assay Interference Panel against the NCATS CANVASS Library (AID 1347362); note: potency is the fitted concentration of half-maximal effect
In short: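 Counterscreen for coupling-enzyme interference: resorufin fluorescence from resazurin/NADH turnover, read after 5 min at room temperature. Compounds were tested over an 11-point series after 15 min dark preincubation with diaphorase in PBS-Tween.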

[7] = biological target: Luciferin 4-monooxygenase (Photinus pyralis) (UniProt P08659); test: Firefly luciferase counterscreen qHTS: Assay Interference Panel against the NCATS CANVASS Library (AID 1347363); note: series mostly up to about 57 µM
Luciferin 4-monooxygenase (Photinus pyralis), sequence (P08659 whole entry, looked up): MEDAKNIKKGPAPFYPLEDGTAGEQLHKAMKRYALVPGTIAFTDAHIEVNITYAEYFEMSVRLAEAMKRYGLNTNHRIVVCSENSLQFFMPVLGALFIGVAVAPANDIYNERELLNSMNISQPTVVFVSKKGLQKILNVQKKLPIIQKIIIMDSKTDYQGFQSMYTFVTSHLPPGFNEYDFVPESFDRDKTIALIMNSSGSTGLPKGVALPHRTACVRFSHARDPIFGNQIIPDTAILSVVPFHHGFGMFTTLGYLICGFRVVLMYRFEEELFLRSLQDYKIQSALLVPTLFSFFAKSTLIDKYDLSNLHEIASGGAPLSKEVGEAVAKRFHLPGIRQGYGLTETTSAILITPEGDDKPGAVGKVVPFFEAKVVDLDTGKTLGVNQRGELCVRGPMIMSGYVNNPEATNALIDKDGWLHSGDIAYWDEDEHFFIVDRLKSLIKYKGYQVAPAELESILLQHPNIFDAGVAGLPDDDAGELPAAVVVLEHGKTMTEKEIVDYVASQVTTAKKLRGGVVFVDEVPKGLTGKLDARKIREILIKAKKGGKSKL
In short: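 Luminescence inhibition readout: compounds (11-point qHTS) sat 15 min at room temperature with substrate mix (0.013 mM luciferin and ATP), then firefly luciferase was added and signal read 5 min later.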

[8] = KB-8-5-11 Cancer Cell Toxicity qHTS against the NCATS CANVASS Library (AID 1347364); note: nearly all actives have a fitted effect of over 75% in size
In short: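 Viability read as CellTiter-Glo luminescence after 72 h at 37 °C, 5% CO2. 11-point compound series on 500 KB-8-5-11 cells/well in DMEM/10% FBS. Follow-up plating included 1 uM tariquidar in the medium.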

[9] = KB-3-1 Cancer Cell Toxicity qHTS against the NCATS CANVASS Library (AID 1347366); note: nearly all actives have a fitted effect of over 75% in size
In short: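 500 KB-3-1 cells/well; compounds pin-transferred, 11-pnt series; 72 hr, 37C/5% CO2; CellTiter-Glo, 10 min RT; luminescence read-out.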

[10] = biological target: Nuclear receptor subfamily 1 group I member 3 (Homo sapiens) (UniProt Q14994); test: qHTS for Constitutive Androstane Receptor (CAR) Antagonist screened against the NCATS CANVASS Library (AID 1347372);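 note: cells stimulated with 50 nM CITCO agonist so inhibition reflects antagonism; series mostly up to about 46 µM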
Nuclear receptor subfamily 1 group I member 3 (Homo sapiens), sequence (Q14994 whole entry, looked up): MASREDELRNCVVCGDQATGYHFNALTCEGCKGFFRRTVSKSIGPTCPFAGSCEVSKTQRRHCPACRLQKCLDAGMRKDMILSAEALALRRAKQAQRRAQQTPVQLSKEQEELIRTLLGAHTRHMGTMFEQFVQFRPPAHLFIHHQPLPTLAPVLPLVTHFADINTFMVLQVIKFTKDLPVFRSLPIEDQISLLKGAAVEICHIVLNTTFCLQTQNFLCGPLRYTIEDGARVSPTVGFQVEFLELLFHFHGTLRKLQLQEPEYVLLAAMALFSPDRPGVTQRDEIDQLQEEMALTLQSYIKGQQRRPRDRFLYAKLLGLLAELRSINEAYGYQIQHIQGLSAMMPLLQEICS
In short: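 Antagonist mode: compound added alongside 50 nM CITCO to HepG2-hCAR-CYP2B6 reporter cells, 24hr at 37C. Viability by CellTiter-Fluor fluorescence, then CAR-driven luciferase by ONE-Glo luminescence.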

[11] = qHTS for Hypoxia signaling pathway (HIF-1) agonists against the NCATS CANVASS Library (AID 1347375); note: potency is the fitted concentration of half-maximal effect
In short: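 Beta-lactamase reporter under HRE control in ME-180 cells; compounds (11-point qHTS series) added after 5 hrs plating, then 17 hrs at 37C. FRET substrate read after 2 hr; same-well CellTiter-Glo luminescence gave viability and normalization.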

[12] = 10-beta competent E. coli microbial cell viability qHTS against the NCATS CANVASS Library (AID 1347376); note: series mostly up to about 46 µM
In short: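 Read-out: BacTiter-Glo ATP luminescence, taken 20 min after reagent addition. Beforehand, 10-beta competent E. coli at 0.2 OD had been incubated overnight at 37C with compounds at 11 concentrations.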

[13] = DH5-alpha competent E. coli microbial cell viability qHTS against the NCATS CANVASS Library (AID 1347377); conditions: outcome: dose series up to 46.1 µM unless noted
In short: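 Bacterial viability as ATP-dependent luminescence (BacTiter-Glo), read after overnight 37 °C exposure of DH5-alpha competent E. coli to compounds in 11-point titration.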

[14] = qHTS for H2AX Agonists against the NCATS CANVASS Library (AID 1347378)
In short: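 TR-FRET readout (ex 320 nm, em 665/620 nm ratio) of phospho-H2AX (S139) in CHO-K1 lysates. Cells treated 3 hr at 37C with compound titration, 0.76% DMSO; lysis 30 min, antibody detection 24 hr at RT.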

[15] = qHTS for Activators of p53 Stress Response Pathway screened against the NCATS CANVASS Library (AID 1347388)
In short: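 Beta-lactamase reporter driven by p53 response elements in HCT-116 cells, read as the 460 nm/530 nm emission ratio after CCF4 loading, following 16 h of exposure to an 11-point series. Cell viability was measured in the same wells by CellTiter-Glo luminescence.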

[16] = qHTS assay for small molecule disruptors of mitochondrial membrane potential screened against the NCATS CANVASS Library (AID 1347389); note: nearly all actives have a fitted effect of over 60% in size; note: potency is the fitted concentration of half-maximal effect
In short: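 Mitochondrial membrane potential in HepG2: 1 h compound treatment (11-point concentration series), 30 min m-MPI dye at 37C, then dual fluorescence of J-aggregates (ex 540/em 590) and monomers (ex 490/em 535); lower red/green ratio indicates depolarization.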

[17] = Secretion counterscreen for inhibitors of the SERCaMP assay screened against the NCATS CANVASS Library (AID 1347390);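 note: light from luciferase secreted into medium read as a measure of general secretion; series mostly up to about 77 µM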
In short: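 Luminescence from constitutively secreted GLuc in SH-SY5Y-GLuc STOP cells, read after coelenterazine addition, served as read-out. Compounds tested 0.001 - 77 uM for 20 h at 37C; Brefeldin A as positive control.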

[18] = qHTS for activators of dead-cell proteases activity screened against the NCATS CANVASS Library (AID 1347392);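 note: luminescence from protease leaking out of membrane-damaged cells cleaving impermeant substrate; rising signal means more cytotoxicity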
In short: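 Luminescent dead-cell protease readout (AAF-aminoluciferin, 15 min, room temperature) after 5 h compound treatment of HepG2 cells (2000/well, pre-attached 18 h). Eleven concentrations.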

[19] = qHTS for inhibitors of Wild type Zika virus screened against the NCATS CANVASS Library (AID 1347396);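 note: ATP luminescence of surviving cells so rescue from viral cell killing; series mostly up to about 46 µM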
In short: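 Using ATP-based luminescence (CellTiter Glo), this screen scores rescue of Vero 766 cells from wild-type Zika killing at 72 h post-infection. Compounds are tested in a concentration series.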

[20] = Viability qHTS for inhibitors of the SERCaMP assay screened against the NCATS CANVASS Library (AID 1347400); note: series mostly up to about 92 µM; nearly all actives have a fitted effect of over 70% in size
In short: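 CellTiter-Glo luminescence measured cytotoxicity after 48 h at 37C of compound treatment (11-point series). Cells were SH-SY5Y-GLuc SERCaMP MJH297 derivatives, seeded at 1000 per well 4 h beforehand.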

Measured: Potency

C=C[C@@]1(C)CC[C@@H]([C@H](C)C(=O)/C=C/C(C)C)O1
inactive: all assays above

O=c1cc(-c2ccc(O)cc2)oc2c([C@@H]3OC(CO)[C@H](O)[C@@H](O)[C@H]3O)c(O)cc(O)c12 (stereo partly drawn)
not listed: [17]
inactive: all other assays above

COc1ccc(CCCc2cc(O)c(OC)c(O)c2)c(O)c1O
active: [6] 21.6 µM
not listed: [9] | [16]
inactive: all other assays above

C[C@@]12CCC[C@@](C)(C(=O)O)[C@H]1C[C@@H](O)[C@]13C[C@H]4C[C@H](O[C@@]4(C)C1)[C@@H]23
inactive: all assays above

C=C1C[C@@]23C=CC(=O)[C@@](C)(CCC(=O)Nc4c(OC5O[C@H](CO)[C@@H](O)[C@H](O)[C@H]5O)ccc(C(=O)O)c4O)C2C[C@@H]1CC3 (stereo partly drawn)
not listed: [13] | [20]
inactive: all other assays above

C[C@@H]1O[C@H](c2c(O)cc(O)c3c(=O)cc(-c4ccc(O)cc4)oc23)[C@H](O)[C@H](O)[C@H]1O
inactive: all assays above

CC(=O)O[C@H]1CC[C@@]2(C)C(CC[C@]3(C)C2CC=C2C4CC(C)(C)CC[C@]4(C)CC[C@]23C)C1(C)C (stereo partly drawn)
not listed: [16]
inactive: all other assays above

CC(C)=CCC/C(C)=C/Cc1c(O)c(CC=C(C)C)c(O)c2c(=O)c3cc(O)ccc3oc12
active: [1] 10.6 µM | [2] 9.43 µM | [11] 13.3 µM | [16] 1.86 µM
not listed: [8] | [9] | [14] | [15] | [18] | [19]
inactive: all other assays above

C1=C2CCCN[C@@H]2[C@@H]2CCN3CCCC[C@@H]3[C@H](C1)C2
inactive: all assays above

CC1=CC[C@@]2(C[C@@H]1O)[C@@H](C(=O)O)CC[C@H]2C(C)C
inactive: all assays above

C=C1[C@H]2CC[C@@]3(C=CC(=O)[C@@](C)(CCC(=O)Nc4c(O)ccc(C(=O)O)c4O)C3C2)[C@H]1O (stereo partly drawn)
inactive: all assays above

CC1C(=O)C23CCC1C[C@]21O[C@@H]2C(C)(C)C=CC(=O)[C@@]23COC1=O (stereo partly drawn)
inactive: all assays above
